Assay outcomes: PubChem, National Center for Advancing Translational Sciences (NCATS)
In the library only some 3% were active in any assay of this set; here they are far more common.
TrxR1 substrate – qHTS Assay for Substrates of Mammalian Selenoprotein Thioredoxin Reductase 1 (TrxR1): qHTS; Thioredoxin reductase 1, cytoplasmic (Rattus norvegicus), O89049; purified TrxR1 substrate turnover, NADPH consumption readout; Potency, µM (top dose mostly 114 µM), for the others: at the highest dose activity change, negative = substrate turnover; 0.01% of 390,000 active; AID 588456, 2011; also: % is scaled to controls: 0 for no effect and ±100 for the full control effect; nearly all actives have a fitted effect of over 50% in size
Target sequence (O89049 whole entry, looked up): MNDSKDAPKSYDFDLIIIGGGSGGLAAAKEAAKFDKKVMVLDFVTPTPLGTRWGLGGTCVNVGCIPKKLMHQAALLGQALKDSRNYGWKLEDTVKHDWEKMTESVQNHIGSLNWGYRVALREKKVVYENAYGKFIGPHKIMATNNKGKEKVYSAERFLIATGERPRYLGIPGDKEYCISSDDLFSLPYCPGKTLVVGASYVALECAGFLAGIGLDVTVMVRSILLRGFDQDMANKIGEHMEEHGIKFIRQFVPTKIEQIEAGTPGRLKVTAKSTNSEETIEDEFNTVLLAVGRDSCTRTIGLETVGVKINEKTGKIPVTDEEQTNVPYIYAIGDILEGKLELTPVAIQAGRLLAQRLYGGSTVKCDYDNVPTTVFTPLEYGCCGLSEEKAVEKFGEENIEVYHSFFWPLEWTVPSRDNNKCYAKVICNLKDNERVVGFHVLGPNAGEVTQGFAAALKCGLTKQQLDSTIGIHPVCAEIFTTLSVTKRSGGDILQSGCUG
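Rat TrxR1, dispensed at 90 nM, was prereduced with 400 uM NADPH (final) for 5 min at ~22 deg C, then incubated with compound 15 min before 400 uM selenite. A first-read NADPH fluorescence drop versus no-compound background flagged substrates.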
A549 viability – Nrf2 qHTS screen for inhibitors: counterscreen for cytotoxicity; A549 ARE-Fluc cells, CellTiter-Fluor viability, 18-24 h; 0.16% of 390,000 active; Potency, µM (highest dose often 46 µM), for inactives: top-dose activity change, negative = cytotoxicity, hits mostly inhibitors; also: % is scaled to controls: 0 for no effect and ±100 for the full control effect
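A549 ARE_Fluc cells in 5% FBS OPTI-MEM were exposed to compounds in concentration-response for 18-24 h at 37 deg C. Viability was read by CellTiter-Fluor fluorescence (Ex 405/Em 525) after 30 min, before the luciferase read.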
TrxR1 inh – qHTS Assay for Inhibitors of Mammalian Selenoprotein Thioredoxin Reductase 1 (TrxR1): qHTS; Thioredoxin reductase 1, cytoplasmic (Rattus norvegicus), O89049; Potency, µM (series often up to 114 µM), without a hit: top-dose activity change, negative = inhibition, hits mostly inhibitors; AID 588453, 2011; recombinant rTrxR1, NADPH fluorescence consumption, selenite substrate; 1% of 390,000 active; also: % is scaled to controls: 0 for no effect and ±100 for the full control effect; nearly all actives have a fitted effect of over 65% in size
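Rat TrxR1 (90 nM in the dispensed reagent) was pre-reduced with 400 uM NADPH for 5 min at room temperature, then incubated with compound for 15 min. After 400 uM selenite was added, NADPH fluorescence (Ex 340/Em 450 nm) was followed for 8 min.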
GALK inh – qHTS Assay for Inhibitors of Human Galactokinase (GALK). P51570. Purified GALK, Kinase-Glo residual ATP luminescence. Potency, µM (top dose mostly 57.5 µM), without a hit: at the highest dose activity change, negative = inhibition, actives largely listed as inhibitors. 0.007% of 270,000 active. AID 1868, 2009; also: % is scaled to controls: 0 for no effect and ±100 for the full control effect
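The enzyme phosphorylates galactose (100 uM) using ATP (35 uM); inhibition is detected as higher residual ATP, quantified by bioluminescence after 1 h reaction at room temperature, pH 8.0.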
Nrf2 ARE act – qHTS of Nrf2 Activators; AREc32 ARE-luciferase reporter (MCF7-derived line), luminescence, 24 h; Potency, µM (titrated, usually from 46.1 µM), for inactives: at the highest dose activation, most hits filed as activators; 0.31% of 410,000 active; AID 624171, 2012; also: % of control where 0% means no effect; nearly all actives have a fitted effect of over 65% in size
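For detection, Steady-Glo was added and plates sat 30 min at RT; before that, AREc32_Fluc cells grown overnight in OPTI-MEM/5% FBS had been treated with 23 nL compound for 24 hr at 37 deg C.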
Nrf2 inh – Nrf2 qHTS screen for inhibitors. A549 ARE-Fluc reporter, luciferase luminescence, 18-24 h. Potency, µM (titrated, usually from 46 µM), for inactives: top-dose activity change, negative = inhibition, actives largely listed as inhibitors. 2.1% of 360,000 active. AID 504444, 2011; also: % is scaled to controls: 0 for no effect and ±100 for the full control effect; nearly all actives have a fitted effect of over 60% in size
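A549 ARE_Fluc cells, 5000/well, 5% FBS OPTI-MEM; compounds in dose-response, 18-24 h at 37 °C/5% CO2; CellTiter-Fluor viability read (Ex 405/Em 525), then BugLite luciferase luminescence = Nrf2 activity.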
Active calls of the source: *; ? = inconclusive; · = no result given; [ ] = another dose, or the depositor's remark. Calls follow the shape of the dose curve; as a rule, active = well fitted curve in the direction sought with a large enough effect; inconclusive = small, poorly fitted or top-dose-only effect, or another doubt; inactive = no such curve, though single readings can be large; an effect the other way counts as inactive or inconclusive. Potency is read from the fitted curve at half-maximal effect.

SMILES | TrxR1 substrate | A549 viability | TrxR1 inh | GALK inh | Nrf2 ARE act | Nrf2 inh
O=C(N/N=C/c1ccc(N2CCOCC2)o1)c1cccc(C(F)(F)F)c1 | -9.6% | · | 7.08µM* | -0.8% | 9.3% | -15.2%
CCOc1ccc(CNC(=O)C2CCN(S(=O)(=O)c3cn(C)cn3)CC2)cc1OC | 1.1%[57.1 µM] | 3.9% | 16.1%[57.1 µM] | · | -0.5% | ·
Cc1ccc(C)c(S(=O)(=O)N2CCN(C(=O)/C=C/c3ccco3)CC2)c1 | 2.3% | 3.2% | 7.94µM* | · | ? | 3.4%
CCOC(=O)C1CCCN(C(=O)Cn2ncc3c4ccccc4n(Cc4ccc(F)cc4)c3c2=O)C1 (stereo not given) | 38.0% | 1.6% | 38.8% | · | 3.9% | ?
CC(C)(C)c1ccc(Cn2nnc3c(=O)[nH]c(C4CCN(C(=O)c5ccco5)CC4)nc32)cc1 | -9.3% | ? | -6.7%[57.1 µM] | 13.5% | 2.8% | 25.9µM*
COc1ccccc1NC(=O)c1c(NC(=O)c2cccs2)sc2c1CCC(C(C)(C)C)C2 (stereo not given) | -7.8% | 5.7% | -13.5% | · | -0.7% | 6.5%
COc1ccccc1-c1cc(C(F)(F)F)nc(S(=O)(=O)CCCC(=O)N2CCOCC2)n1 | 11.0% | -6.7% | ? | -3.9% | ? | ?
COc1ccccc1C(C)NCC(=O)c1c(C)[nH]c2ccccc12 (stereo not given) | -3.1% | · | 20µM* | · | · | ·
O=c1oc2ccccc2c(N2CCCC2)c1CN1CCCC1 | -6.8% | -5.6% | ? | -0.4% | 0.4% | -5.7%
C/C=C\C1=CCCC1Nc1ncnc2ccc(-c3c(C)noc3C)cc12 (stereo not given) | · | 2.4% | · | · | · | ?
Cc1cc(Nc2ccccc2C)nc(-n2nc(C)cc2C)n1 | 6.3%[57.1 µM] | -7.5% | 18.8%[57.1 µM] | · | -2.1% | ·
COc1ccc(OC)c(-c2cc(C(=O)NCc3ccco3)no2)c1 | 40.7%[57.1 µM] | 1.6% | 7.5%[57.1 µM] | 2.2% | 11.2µM* | 4.0%
O=[N+]([O-])c1cc(-n2cnnn2)ccc1N1CCC(Cc2ccccc2)CC1 | -3.5% | ? | 5.0% | 1.1% | 0.0% | 10.3µM*
CC(=O)N(c1ccc(Cl)cc1)c1cn(C(C)=O)c2ccccc12 | 1.7% | -0.1% | 14.5% | 7.4% | -0.3% | 2.1%
Cc1ccc2nc(NC(=O)c3cc(=O)c4cc(Cl)ccc4o3)sc2c1 | 10.2% | -9.9% | 35.0% | · | 0.4% | 14.5%
CCc1cccc(NC(=O)C(Cc2ccccc2)n2cccc2)c1 (stereo not given) | 5.8% | -12.9% | 25.7% | · | -0.3% | 20.6µM*
O=S1(=O)N=C(Sc2ccc3c(c2)OCCO3)c2ccccc21 | · | -0.4% | · | · | · | -29.9%
CCc1cccc(CC)c1NC(=S)NCCc1c(C)[nH]c2ccc(C)cc12 | -5.9% | -17.3% | -4.4% | · | -1.7% | 16.4µM*
NC(=O)c1ccccc1NC(=O)C1CCCN(c2ncnc3onc(-c4ccc(F)cc4)c23)C1 (stereo not given) | 0.6% | -9.3% | 19.7% | · | 5.0% | ?
COc1ccc(CNC(=O)c2cc3cccc4c3n2CC(C)S4)c(OC)c1 (stereo not given) | 24.7% | 0.1% | 68.4% | · | 0.2% | -12.9%
CC(=O)c1c(C)[nH]c(C(=O)C(C)Sc2nnc(NC3CC3)s2)c1C (stereo not given) | -6.8% | -9.0% | -16.4% | · | 2.7% | 16.4µM*
COC(=O)c1ccc(NC(=O)Cn2c(=O)nc(-c3ccccc3)c3ccccc32)cc1 | 4.4%[57.1 µM] | -2.3% | 11.2%[57.1 µM] | · | 0.4% | ·
C=CSc1sc(Cl)c(N2CCOCC2)c1[N+](=O)[O-] | 2.8%[57.1 µM] | -12.0% | -9.4%[57.1 µM] | 2.0% | ? | -13.9%
C=CC(=O)Nc1cccc(N(C)c2ccnc(Nc3ccc(N4CCN(C)CC4)cc3)n2)c1 | -3.9% | 1.03µM* | ? | · | 6.0% | ?
